Structures are written as SMILES. This is part of a sample that, as a whole, favours compounds with a hit. Of some 83,000 tested, about 20% had one in any assay.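 Note: values are percent growth. 100 is the growth of untreated cells, values between 100 and 0 indicate rising inhibition; between -100 and 0 indicates cell death.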 Values without a mark were called inactive. The source made the active and inactive calls.

The test system of the test is MOLT-4 leukemia. Briefly: NCI-60 one-dose screen, 48 h (100 = growth as untreated, 0 = no growth, -100 = all killed). The conditions noted are these: 10 µM unless noted. Here is the method: Growth inhibition of the MOLT-4 human tumor cell line is measured as a screen for anti-cancer activity. Cells are grown in 96 well plates and exposed to the test compound for 48 hours. Compounds are tested at a single concentration, which is 10^-5 M for most compounds. The reported endpoint is percent growth (GI% or GIPRCNT), where numbers from 0 - 100% represent growth inhibition, and numbers from -100% - 0 represent cell death. For example, a value of 40 represents 60% growth inhibition. A value of 0 means no net growth occurred over the course of the experiment. A value of -40 indicates 40% of cells at the beginning of the experiment died by the end of the experiment. A value of -100 means all cells are dead at the end of the experiment.
NCI-60 Human Tumor Cell Lines Screen was performed using the standard one-dose NCI protocol, which is described in more detail at https://dtp.cancer.gov/discovery_development/nci-60/default.htm.
Compounds with GIPRCNT values below 10 were considered active. Activity score was based on GIPRCNT using the following formula: […]
Score is 0 for GIPRCNT values of 100 or above, 50 for GIPRCNT values of 0, and 100 for GIPRCNT values of -100.
For `CC(=O)OC(C)COc1ccc(-c2ccccc2)cc1` (stereo not given), the growth was 100%.

`CC1(C)CC[C@]2(C(=O)NCCNCCN)CC[C@]3(C)C(=CC[C@@H]4[C@@]5(C)CCC(=O)C(C)(C)[C@@H]5CC[C@]43C)[C@@H]2C1`: the growth was 3.49% (active).

Turning to `COC(=O)[C@]12CC[C@@H](C)[C@H](C)[C@@H]1C1=CC[C@@H]3[C@@]4(C)C[C@@H](OC(C)=O)[C@H](O)[C@@](C)(CO)[C@@H]4[C@H](O)C[C@@]3(C)[C@]1(C)CC2`, the growth is -55.9% (active).

`CC1=CC(=O)N(c2cccc3c(N4C(=O)C=C(C)C4=O)cccc23)C1=O`: the growth was 4.75% (active).

In the case of `Oc1ccc(CCC2CCCC(CCc3ccc(OCCF)cc3)N2)cc1` (stereo not given), the growth was 76.2%.

`N#C/C(=C\c1ccc(-c2cccc(C(F)(F)F)c2)o1)c1nc(-c2ccco2)cs1`: the growth was 93%.

Turning to `Cn1c(=O)c2c(nc(N3CCCC3)n2C)n(C)c1=O`, the growth was 95.1%.

Take `COc1c(N)c2c(c([N+](=O)[O-])c1OC)C(=O)OC2`: the growth was 81.2%.

On to `COc1cc(/C=C/c2cc(/C=C/c3ccc(O)c(OC)c3)n(-c3ccccc3)c(=O)n2)ccc1O`, for which the growth was 31.5%.

`CCCCCCCC(=O)SCC/C=C/[C@@H]1CC(=O)NCc2cccc(n2)CN(Cc2ccc3ccccc3c2)CC(=O)N[C@@H](C(C)C)C(=O)O1`: the growth was 2.35% (active).

With `COc1ccc(/C=C/C(=O)c2ccc([N+](=O)[O-])cc2)cc1`, the growth was 86.3%.

Regarding `O=C1CCC/C=C\C[C@H]2C=C(Cl)C(=O)/C2=C/C[C@H](CCCCC(F)(F)F)OC(=O)CCC/C=C\C[C@H]2C=C(Cl)C(=O)/C2=C/C[C@H](CCCCC(F)(F)F)O1`, the growth is 1.97% [7.5 µM] (active).

In the case of `Nc1ccc(Cl)cn1`, the growth was 102%.

As to `C[C@H]1[C@H]2C3=CC[C@@H]4[C@@]5(C)C/C(=C/c6ccco6)C(=O)C(C)(C)[C@@H]5CC[C@@]4(C)[C@]3(C)CC[C@@]2(C(=O)N2CCOCC2)CC[C@@H]1C`, the growth is 6.22% (active).

As for `CN(C)CCCCC(C(=O)CBr)(c1ccccc1)c1ccccc1`, the growth is 0.308% (active).

For `Cn1cc(-c2csc(-c3cn(CCN)c4ccc(Br)cc34)n2)c2cccnc21`, the growth is 13.5%.

With `Cc1csc(-c2ccc3c(c2)COC3(CCCN(C)C)c2ccc(F)cc2)c1` (stereo not given), the growth was -17.4% (active).

With `CCN1CCN(C(=O)[C@]23CCC(C)(C)C[C@@H]2C2=CC[C@@H]4[C@@]5(C)C/C(=C/c6ccncc6)C(=O)C(C)(C)[C@@H]5CC[C@@]4(C)[C@]2(C)CC3)CC1`, the growth was -12.2% (active).

For the compound `Cn1cc(-c2csc(-c3c[nH]c4ccccc34)n2)c2cccnc21`, the growth was 44.4%.

Regarding `CN(C)c1ccc(C(=O)c2ccc(N(C)C)c(N)c2)cc1N`, the growth was 24.4%.

Take `COc1cccc(-c2nn(-c3ccccc3)cc2-c2ccnc(NCCNS(=O)(=O)c3cccc(F)c3)c2)c1`: the growth was 4.55% (active).

Consider `Cc1cc2nc3c4cc([N+](=O)[O-])cc([N+](=O)[O-])c4n(CCN(C)C)c3nc2cc1C`, for which the growth was 31.3%.

Turning to `CCCCCCCN(CCCCCCC)C(=N)c1ccnc2ccccc12`, the growth was -16.5% (active).

`Cn1c(/C(C#N)=C/c2ccc3ccccc3c2)cc2ccccc21`: the growth was 19.9%.

Take `C/C(=N/NC(N)=S)C(=O)O`: the growth is 27.7%.

Turning to `COc1cc(-c2cc3ncccc3c3nc(N)c4cccnc4c23)cc(OC)c1OC`, the growth is 20.7%.

As to `Cn1cc(-c2csc(-c3cn(CCNC(=O)OC(C)(C)C)c4ccccc34)n2)c2cccnc21`, the growth was 42.3%.

Regarding `COC(=O)[C@]12CC[C@@H](C)[C@H](C)[C@@H]1C1=CC[C@@H]3[C@@](C)(CC#N)C4=C(C[C@@]3(C)[C@]1(C)CC2)OC[C@]4(C)C=O`, the growth was 2.4% (active).

`c1cnc2[nH]cc(-c3csc(-c4cn(CCCN5CCCCC5)c5ccccc45)n3)c2c1`: the growth is -10.6% (active).

`COc1ccc(-n2c(/C=C/c3ccc(O)c(OC)c3)cc(/C=C/c3ccc(O)c(OC)c3)nc2=O)cc1`: the growth is 17.2%.

Take `Cc1cc(N2CCOCC2)nc(N(CCCNc2ccnc3cc(Cl)ccc23)Cc2ccco2)n1`: the growth was 9.42% (active).

As for `CCCCC[C@H]1C/C=C2/C(=O)C(Cl)=C[C@@H]2C/C=C\CCCC(=O)O[C@@H](CCCCC)C/C=C2/C(=O)C(Cl)=C[C@@H]2C/C=C\CCCC(=O)O1`, the growth is 3.32% (active).

Consider `CC(C)(C)c1cc(-n2c(-c3ccc(Cl)cc3)nc3cc(C(=O)Nc4ccc(Cl)cc4)ccc32)n[nH]1`, for which the growth is 45.7%.

As to `C=C(C)[C@@H]1CC[C@]2(C(=O)NNC(=O)c3cccnc3)CC[C@]3(C)[C@H](CC[C@@H]4[C@@]5(C)CCCNC(C)(C)[C@@H]5CC[C@]43C)[C@@H]12`, the growth was 40.1%.

On to `COc1ccc(C(=O)/C=C/c2cc(-c3cc(OC)c(OC)c(OC)c3)n[nH]2)cc1OC`, for which the growth was -1.18% (active).

As to `Nc1ccc(Br)cn1`, the growth was 91.5%.

In the case of `Cn1cc(-c2nc(-c3cn(C)c4ncccc34)cs2)c2ccccc21`, the growth was 31.7%.

For `Cc1cc(Cl)c2c(N(C)C)cccc2n1`, the growth is 97.6%.

Turning to `C=C(C)[C@@H]1CC[C@]2(C(=O)O)CC[C@]3(C)[C@H](CC[C@@H]4[C@@]5(C)C/C(=C/c6ccc(OC)cc6)C(=O)C(C)(C)[C@@H]5CC[C@]43C)[C@@H]12`, the growth is 15.3%.

As to `CCC(c1ccc(OC)cc1)C(CC)c1ccc(O)c(CN2CCCCC2)c1` (stereo not given), the growth is 62.7%.

The record behind these values is PubChem BioAssay (NCI).
